Test results taken from PubChem BioAssay (NCATS).
Records with an inconclusive call do not appear. Unmarked numbers belong to inactive results. Active and inactive are the calls of the source. The call rests on the fitted dose curve; in most records, active means well fitted inhibition curve with a large enough effect; inconclusive means small, poorly fitted or top-dose-only effect; inactive means flat fitted curve, though single readings scatter. Where a SMILES comes first, the peptide text is derived from it. The star is where a group is joined. AFC = O=c1cc(C(F)(F)F)c2ccc(N*)cc2o1

system: CRL-7250; assay: Cytotoxic Profiling of Annotated Libraries Using Quantitative High-Throughput Screening (AID 1296008); details: Five cell lines viability, CellTiter-Glo ATP luminescence, 48-72 h; max response: active compounds read low; further: nearly all actives have a fitted effect of over 60% in size
Procedure, shortened: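 Cells exposed to compounds for 48 or 72 hr at 37 degrees Celsius. Viability read as ATP-coupled luminescence with CellTiter-Glo after 10 min at room temperature.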
On the % scale 0 is the no-effect control and ±100 the full control effect; potency means the concentration at half of the fitted maximal effect.

Compound	max response [%]	outcome	Potency
C[C@]12C[C@@H](O)[C@@H]3C[C@@]1(O[C@@H]1O[C@H](CO)[C@@H](O)[C@H](O)[C@H]1O)[C@]3(COC(=O)c1ccccc1)C(=O)O2	-9.75	–	–
COc1ccc(C(=O)n2c(C)c(Cc3cccc(O[C@@H](C)C(=O)O)c3)c3cc(OC(F)(F)F)ccc32)cc1	-19.1	–	–
C[C@@H]1O[C@@H](OC[C@H]2O[C@@H](OC(CCCCc3ccc(O)cc3)CCc3ccc(O)cc3)[C@H](O)[C@@H](O)[C@@H]2O)[C@H](O)[C@H](O)[C@H]1O (stereo not given in full)	3.8	–	–
C=C1C[C@]23C[C@H]1CC[C@H]2[C@@]12CC[C@H](O)[C@@](C)(C(=O)O1)[C@H]2[C@@H]3C(=O)O	-11.3	–	–
CON(C)C(=O)[C@H](O)[C@H](Cc1ccccc1)NC(=O)c1cc2cc(Cl)ccc2[nH]1	–	inactive	–
Cc1cc(C)cc(C(=O)NOCCCCCC(=O)NO)c1	–	–	8200 nM (active)
CC(O)CCC1C(CO[C@@H]2O[C@H](CO)[C@@H](O)[C@H](O)[C@H]2O)CC(O)CC1(C)C (stereo not given in full)	–	inactive	–
COC(=O)C1=CO[C@@H](O)C2C(CO)=CCC12 (stereo not given in full)	-9.24	–	–
CC(C)(C)CCN1C[C@@H]2C(CNC(=O)c3cc(Cl)cc(Cl)c3)[C@@H]2C1 (stereo not given in full)	-6.01	–	–
CC(C)c1cc2c(c(O)c1O)[C@@]13CCCC(C)(C)[C@@H]1[C@H](OC3=O)C2=O	0.881	–	–
C/C=C/C(O)C1OC(=O)CC1Nc1ccc(C(=O)O)cc1 (stereo not given)	4.31	–	–
C=CC1(C)CC(OC(=O)/C(C)=C\COC(C)=O)C(C(=C)C(=O)O)C(O)C1C(=C)CO (stereo not given)	–	inactive	–
NC(=O)[C@H]1CCS[C@@H]2C[C@]3(CCCN3C(=O)Cc3ccc(NC(=O)COc4ccc(Cl)cc4Cl)cc3)C(=O)N12	-14.3	–	–
CCCOC(c1cc2nccc(C(=O)O)c2[nH]1)c1ccccc1Cl (stereo not given)	-10.8	–	–
COc1ccc(/C=C/C(=O)O[C@@H]2[C@@H](O)[C@H](C)O[C@@H](O[C@H]3[C@@H]4C=CO[C@@H](O[C@H]5O[C@@H](CO)[C@H](O)[C@@H](O)[C@@H]5O)[C@@H]4[C@@]4(CO)O[C@@H]34)[C@@H]2OC(C)=O)cc1	-2.4	–	–
O=C(NCC(O)CO)c1ccncc1Nc1ccc(I)cc1F (stereo not given)	–	–	6510 nM (active)
C[C@@H]1O[C@@H](O[C@H]2[C@H](O[C@H]3[C@H](O[C@H]4CC[C@@]5(C)C(CC[C@]6(C)C5CC=C5[C@@H]7CC(C)(C)C[C@@H](O)[C@]7(C)CC[C@]56C)[C@@]4(C)CO)O[C@H](C(=O)O)[C@@H](O)[C@@H]3O)OC[C@H](O)[C@@H]2O)[C@H](O)[C@H](O)[C@H]1O (stereo not given in full)	-3.42	–	–
CCc1ccc(Cc2ccc3c(c2)[C@]2(OC3)O[C@H](CO)[C@@H](O)[C@H](O)[C@H]2O)cc1	–	inactive	–
CC(=O)O[C@@H]1[C@H](O[C@@H]2O[C@@H](CO)[C@H](O)[C@H]2O)[C@@H](O[C@@H]2O[C@@H](C)[C@H](O[C@@H]3OC[C@@H](O)[C@H](O)[C@H]3O)[C@@H](O)[C@H]2O)[C@H](OC(=O)[C@]23CCC(C)(C)C[C@H]2C2=CCC4[C@@]5(C)CC[C@H](O[C@@H]6O[C@H](C(=O)O)[C@@H](O)[C@H](O)[C@H]6O[C@@H]6O[C@H](CO)[C@H](O)[C@H](O)[C@H]6O)[C@@](C)(C=O)C5CC[C@@]4(C)[C@]2(C)CC3)O[C@@H]1C (stereo not given in full)	–	inactive	–
CC1=CC(=O)C2C(C)(C)CCC[C@]2(C)[C@H]1CO (stereo not given in full)	-14.4	–	–

Compound	max response [%]	outcome	Potency
C=C[C@H]1CN2CC[C@H]1C[C@@H]2C(O)c1ccnc2ccc(OC)cc12 (stereo not given in full)	–	inactive	–
CN[C@H](C(=O)N[C@H](C(=O)N(C)[C@H](/C=C(\C)C(=O)O)C(C)C)C(C)(C)C)C(C)(C)c1ccccc1	–	–	5.2 nM (active)
CNS(=O)(=O)c1ccccc1Nc1nc(Nc2ccc(N3CCN(C)CC3)cc2OC)ncc1Cl	–	–	1460 nM (active)
COc1ccc(/C=C/C(=O)O[C@H]2[C@H](O[C@H]3[C@@H]4C=CO[C@@H](O[C@@H]5O[C@H](CO)[C@@H](O)[C@H](O)[C@H]5O)[C@@H]4[C@@]4(CO)O[C@@H]34)O[C@@H](C)[C@H](O)[C@H]2OC(C)=O)cc1	3.12	–	–
C[C@@H]1C(=O)O[C@H]2[C@H](O)C34[C@H]5C[C@@H](C(C)(C)C)C36[C@@H](OC(=O)[C@@H]6O)O[C@@]4(C(=O)O5)[C@@]12O (stereo not given in full)	3.72	–	–
O=C(O)c1cc(-c2c(-c3ccccc3)nn3ccccc23)n[nH]c1=O	–	inactive	–
C[C@@H]1CCC2C(C)(C)[C@H](O)CC[C@]2(C)[C@@]12Cc1c(O)cc3c(c1O2)CN([C@@H](CCC(=O)O)C(=O)O)C3=O (stereo not given in full)	–	inactive	–
CC(=O)O[C@]1(C(C)=O)CC[C@H]2[C@@H]3C[C@H](C)C4=CC(=O)C=C[C@]4(C)[C@@]3(F)[C@@H](O)C[C@@]21C	-19.1	–	–
Cc1cc(N2CCN([C@@H]3CN[C@H](C(=O)N4CCSC4)C3)CC2)n(-c2ccccc2)n1	-17.8	–	–
CC1(C)CC[C@]2(C(=O)O[C@@H]3O[C@H](CO[C@@H]4O[C@H](CO)[C@@H](O)[C@H](O)[C@H]4O[C@@H]4O[C@H](CO)[C@@H](O)[C@H](O)[C@H]4O)[C@@H](O)[C@H](O[C@@H]4O[C@H](CO)[C@@H](O)[C@H](O)[C@H]4O)[C@H]3O)CC[C@]3(C)C(=CCC4[C@@]5(C)CC[C@@H](O)[C@@](C)(C(=O)O[C@@H]6O[C@H](CO)[C@@H](O)[C@H](O)[C@H]6O)C5CC[C@]43C)[C@@H]2C1 (stereo not given in full)	–	inactive	–
COc1ccc(CC2NCCc3c2[nH]c2ccc(C)cc32)cc1OC (stereo not given)	-17.7	–	–
CCOC(=O)C(CCc1ccccc1)NC(C)C(=O)N1C(=O)N(C)CC1C(=O)O (stereo not given)	3.58	–	–
CC(=O)N[C@@H](Cc1c[nH]c2ccccc12)C(=O)N[C@@H](CCC(=O)O)C(=O)N[C@@H](Cc1cnc[nH]1)C(=O)N[C@@H](CC(=O)O)C(=O)Nc1ccc2c(C(F)(F)F)cc(=O)oc2c1 (Ac-WEHD-{AFC})	–	inactive	–
Nc1nc2c(ncn2[C@@H]2O[C@@H]3COP(=O)(O)O[C@H]3[C@H]2O)c(=O)[nH]1	-1.98	–	–
CNC(=O)c1ccccc1Nc1nc(Nc2ccc3c(c2OC)CCCC(N2CCN(CCO)CC2)C3)ncc1Cl (stereo not given)	–	–	7310 nM (active)
CO[C@H]1/C=C/C=C/C=C/C[C@H](OC(=O)[C@@H](C)NC(=O)C2CCCCC2)[C@H](C)[C@@H](O)/C(C)=C/CCc2cc(O)cc(c2)NC(=O)C1	–	–	306 nM (active)
COc1ccc(CC2C(=O)NC(C)C(=O)N(C)C3Cc4ccc(cc4)Oc4cc(ccc4OC4OC(CO)C(O)C(O)C4O)CC(C(=O)NC(C)C(=O)NC(C)C(=O)N2C)N(C)C3=O)cc1 (stereo not given)	–	–	87.3 nM (active)
CC(C)=CCC[C@](C)(O)[C@H]1CC[C@]2(C)[C@@H]1[C@H](O)CC1[C@@]3(C)CC[C@H](O)C(C)(C)C3[C@@H](O[C@@H]3O[C@H](CO)[C@@H](O)[C@H](O)[C@H]3O[C@@H]3OC[C@@H](O)[C@H](O)[C@H]3O)C[C@]12C (stereo not given in full)	-0.925	–	–
C[C@@H]1C(=O)O[C@H]2[C@@H](O)C34[C@H]5C[C@@H](C(C)(C)C)C36[C@@H](OC(=O)[C@@H]6O)O[C@@]4(C(=O)O5)[C@@]12O (stereo not given in full)	-0.587	–	–
CC1COC2(OC3CC4C5CC(O[C@@H]6O[C@H](C)[C@@H](O[C@@H]7O[C@@H](C)[C@H](O)[C@@H](O)[C@H]7O)[C@H](O)[C@H]6O)C6CC(O)CCC6(C)C5CCC4(C)C3C2C)C(O)C1 (stereo not given in full)	-20	–	–
